High-throughput results: PubChem, several laboratories
This is a sample that favours compounds with a hit; in the whole collection about 3.2% have one here.
A3A deaminase: APOBEC3A ssDNA deaminase inhibitors, primary screen, selectivity assay for APOBEC3G inhibitor project, biochemical, FAM/TAMRA oligo cleavage fluorescence; DNA dC->dU-editing enzyme APOBEC-3A (Homo sapiens), P31941; inhibition, % at 20 µM; hit rate 0.41% among 330,000; recombinant A3A, FAM/TAMRA ssDNA deamination fluorescence;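 active = at least 40% inhibition at 20 µM here, with at most 30% in a related deaminase screen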
NTR1 agonist: agonists of human NTR1, primary screen, imaging, U2OS cells, beta-arrestin-GFP, high content | AID 493036, 2011 | activation, % at 20 µM | NTR1-U2OS beta-arrestin-GFP spot imaging, agonist mode | hit rate 0.17% among 330,000;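 active = activation at or above 40% of the spot to cytoplasm intensity ratio, with at least 20 cells analyzed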
Target sequence (P30989 whole entry, looked up): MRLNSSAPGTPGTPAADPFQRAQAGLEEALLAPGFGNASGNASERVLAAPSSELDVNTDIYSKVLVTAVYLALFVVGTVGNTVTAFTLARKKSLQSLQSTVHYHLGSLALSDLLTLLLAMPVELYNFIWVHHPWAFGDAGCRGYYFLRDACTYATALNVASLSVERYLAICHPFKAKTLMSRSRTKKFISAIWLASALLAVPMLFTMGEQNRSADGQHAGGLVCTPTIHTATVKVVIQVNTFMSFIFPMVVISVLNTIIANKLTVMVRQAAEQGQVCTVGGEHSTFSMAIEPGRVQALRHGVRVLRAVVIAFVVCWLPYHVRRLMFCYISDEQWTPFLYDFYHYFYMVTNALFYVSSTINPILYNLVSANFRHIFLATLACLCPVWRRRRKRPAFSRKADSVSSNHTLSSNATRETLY
AHR act: AHR activators, primary screen, cell-based, luminescence, luciferase reporter, human. AHR-responsive luciferase reporter cells. activation, % at 5 µM. hit rate 2.5% among 320,000. Aryl hydrocarbon receptor (Homo sapiens), P35869; in the data active = activation above about 47%
A3G deaminase: APOBEC3G DNA deaminase inhibitors, primary screen, biochemical, fluorescence, single-stranded DNA substrate, uHTS; DNA dC->dU-editing enzyme APOBEC-3G (Homo sapiens), Q9HC16; recombinant A3G, ssDNA deamination FAM/TAMRA fluorescence; inhibition, % at 20 µM; hit rate 0.28% among 330,000; AID 493012, 2011;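 active = inhibition of at least 40% at 20 µM, with no more than 30% in the related APOBEC3A deaminase screen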
Numbers stand for hits; i = inactive; nt = no result given.

SMILES	A3A deaminase	NTR1 agonist	AHR act	A3G deaminase
CCc1ccccc1NC(=O)C1CCN(S(C)(=O)=O)CC1	i	i	i	i
O=C(CCn1cnnn1)N1CCCC(Nc2ccc(F)c(F)c2)C1 (stereo not drawn)	i	i	i	i
Cc1nnc(SCC(=O)Nc2cc(-c3cc(C)c(C)cc3C)nn2-c2ccccc2)s1	i	i	104.3	i
O=C1CCCc2oc3c(cc(NS(=O)(=O)c4ccc5c6c(cccc46)C(=O)N5)c4ccccc43)c21	i	i	54	i
Cn1c(SCC(=O)N2CCN(c3ccccc3)CC2)nnc1-c1ccncc1	i	i	i	i
CSCCC(NC(=O)COc1ccccc1)C(=O)NCCOc1ccccc1 (stereo not drawn)	i	i	i	i
COc1cc2c(cc1NC(=S)Nc1cccc(C)c1)oc1ccccc12	i	i	84.4	i
CCC(=O)Nc1ccc2c(c1)C(=O)c1ccccc1C2=O	i	i	69	i
COc1ccc(C(=O)c2oc3ccc(OC)cc3c2NC(C)=O)cc1	i	i	i	i
CC(=O)c1cccc(NC(=O)CNC(=O)Cc2ccccc2)c1	i	i	i	i
COc1cccc2cc(-c3nc(-c4cccs4)cs3)c(=O)oc12	i	i	47.6	i
CCn1c(-c2cccnc2Cl)nc2cc(Cl)c(Cl)cc21	i	i	51.8	i
Cc1[nH]n(-c2ccccc2)c(=O)c1/C=N/Nc1nncc(-c2ccccc2)n1	i	i	53	i
CC(C)Cn1c(-c2cccs2)nc2nc3ccccc3nc21	i	i	51.6	i
C/C(=N\Nc1ccccn1)c1ccc2c(c1)OCO2	i	i	59	i
COc1ccc(OC)c(NC(=O)c2cnn(-c3ccccc3)c2C)c1	i	i	76	i
CCOC(=O)C1(CC)Oc2ccccc2C(c2ccc(OC)cc2)=C1C(=O)OC (stereo not drawn)	i	i	nt	i
COc1cccc2cc(-c3nc4ccccc4[nH]3)c(=O)oc12	i	i	71.6	i
CC(C)(C)c1ccc(C(=O)Nc2ncn[nH]2)cc1	i	i	69.7	i
COc1ccc(C(=O)c2sc3nc(-c4ccc(OC)cc4)ccc3c2N)cc1	i	i	i	i
COC(=O)c1ccc(CSc2nc3ccccc3s2)o1	i	i	i	i
CCOc1ccc2nc(NC(=O)Nc3ccccc3)sc2c1	i	i	78	i
O=C(NCc1nc(-c2ccccc2)no1)c1cccs1	i	i	i	i
C/C(=N\Nc1ccccc1)c1cccc(N)c1	i	i	nt	i
COC(=O)c1ccccc1S(=O)(=O)N(Cc1cc2cc3c(cc2[nH]c1=O)OCO3)C1CCCCC1	i	i	63	i
SMILES	A3A deaminase	NTR1 agonist	AHR act	A3G deaminase
CC(NC(=O)c1cc2cc(F)ccc2[nH]1)c1ccccc1 (stereo not drawn)	i	i	53.2	i
Cc1ccc(-n2nc(C)c(NC(=O)CCl)c2C)cc1C	i	i	51.6	i
CC(=O)Nc1c(C(=O)O)oc2ccccc12	i	i	i	i
COc1ccc(CNC(=O)COC(=O)c2ccc(OCC3CCCO3)cc2)cc1 (stereo not drawn)	i	i	i	i
Cc1ccccc1/C=N/N1CCN(c2ccccc2)CC1	i	i	73	i
C1=C(c2ccccc2)CCN(c2nc3ccccc3n3cnnc23)C1	i	i	79	i
CCOc1ccccc1NC(=O)CSc1nnc(CNC(=O)c2c(F)cccc2Cl)o1	i	i	i	i
CC1CCCC(NC(=O)c2ccc3c(c2)OCO3)C1C (stereo not drawn)	i	i	70	i
COc1ccc(NC(=O)Nc2cc3oc4ccccc4c3cc2OC)cc1	i	i	74	i
CC(C)Oc1cccc(-c2cc(C(=O)NC(=S)N(C)c3ccccc3C(=O)O)c3ccccc3n2)c1	i	i	50	i
Cc1cc(C)n(CCN(C)C(=O)C2CCC(=O)N(CCN3CCOCC3)C2)n1 (stereo not drawn)	i	i	i	i
COc1ccc(S(=O)(=O)N(C)c2ccc(C(=O)NCC3CCCO3)cc2)cc1OC (stereo not drawn)	i	i	i	i
O=C(NCc1cccnc1)c1ccc(COc2cccc3ccccc23)o1	i	i	77.5	i
Nn1c(-c2cccs2)nc2sc3c(c2c1=O)CCCC3	i	i	58.1	i
C/C=C(/C)C(=O)Nc1cccc(C2=NOC3(C2)C[C@H](C(N)=O)N(C(=O)c2ccc(Cl)cc2)C3)c1 (stereo partly drawn)	i	i	i	i
Cc1ccc(C)c(S(=O)(=O)Nc2ccc(O)c3ccccc23)c1	i	i	i	i
CC(C)N1CCN(S(=O)(=O)c2ccc3ccccc3c2)CC1	i	i	i	i
Cc1ccc(C)c(N(CC(=O)NC(C)C)C(=O)CCC(=O)Nc2ccccn2)c1	i	i	i	i
Cc1ccc(N2NC(C)(c3cccs3)NC2=S)cc1 (stereo not drawn)	i	i	52	i
Cc1ccc2[nH]cc(CCNC(=O)c3ccco3)c2c1	i	i	97	i
O=[N+]([O-])c1ccc(C2Oc3ccccc3C3CC(c4ccccc4)=NN32)s1 (stereo not drawn)	nt	nt	58.6	nt
CCCNC(=O)C(Cc1ccccc1)NC(=O)c1ccc(-c2ccccc2)cc1 (stereo not drawn)	i	i	i	i
COc1ccc([N+](=O)[O-])cc1NC(=O)CCSCCc1ccccn1	i	i	i	i
Cc1cc(C(=O)N/N=C/c2cccc([N+](=O)[O-])c2O)n[nH]1	i	i	i	i
Cc1cccnc1Nc1nc(-c2ccccc2)cs1	i	i	55	i
SMILES	A3A deaminase	NTR1 agonist	AHR act	A3G deaminase
CCOc1ccc(CCNC(=O)COC(=O)c2nc(Cl)ccc2Cl)cc1OCC	i	i	i	i
CCOC(=O)Cn1nc(C)c(NC(=O)c2ccc(Cl)c([N+](=O)[O-])c2)c1C	i	i	i	i
Cc1[nH]c2ccccc2c1N=Nc1ccccc1C(=O)O	i	i	74.9	i
COC(=O)c1cccc(C(=O)N2CCCC(Nc3ccc(C)c(C)c3)C2)c1 (stereo not drawn)	i	i	i	i
COc1ccc(C(C(=O)NCCC(C)C)N(CCO)C(=O)c2snc(C(N)=O)c2N)cc1OC (stereo not drawn)	i	i	i	i
CSc1ccccc1NC(=O)c1noc2c1CCC2	i	i	i	i
COc1ccc(-n2ncc3c2CC(C)(C)CC3NC(=O)CN2CCOC2=O)cc1 (stereo not drawn)	i	i	nt	i
CCc1c(C)nc2cc(-c3cccc(Br)c3)[nH]n2c1=O	i	i	70.5	i
NC1=NC2(CCCCC2)N=C(Nc2ccc(Br)cc2)N1	i	i	72	i
O=C(Nc1ccccc1-c1nc2ccccc2[nH]1)c1ccc(N2C(=O)CCC2=O)cc1	i	i	49.5	i
O=C(NCc1cccc(Br)c1)C1CC(c2ccccc2C(F)(F)F)=NO1 (stereo not drawn)	i	i	i	i
Cc1nnc(-c2cccc(Br)c2)c2cn(-c3ccc(Br)cc3)nc12	i	i	89.2	i
COc1ccccc1CN1CC(C(=O)NCc2cc(F)cc(C(F)(F)F)c2)CCC1=O (stereo not drawn)	i	i	i	i
